# NPC1 promoter act – qHTS Assay for NPC1 Promoter Activators | Potency, µM (series often up to 9.22 µM), most hits filed as activators | actives 2.4% (n = 320,000) | Huh7 NPC1 promoter luciferase reporter, 24 h; also: nearly all actives have a fitted effect of over 60% in size
#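 Luminescence from an NPC1 promoter-driven luciferase reporter in stably transfected Huh7 cells was measured after 24 h compound treatment at 37 °C, followed by 10 min ambient incubation with luciferase detection reagent.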
# SMN2 splice up – qHTS Assay for Enhancers of SMN2 Splice Variant Expression; HEK293 SMN2-luciferase splicing reporter, luminescence, 30-36 h; Potency, µM (series often up to 46.1 µM), usual class: activators; actives 2.8% (n = 210,000); also: nearly all actives have a fitted effect of over 55% in size
#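 HEK293 cells carry an SMN2 minigene-luciferase reporter in which exon 7 inclusion puts luciferase in frame. Cells were seeded at 2000 cells/well, attached for 10-12 hours, then exposed to compounds for 30-36 hours at 37C before ONE-Glo luminescence.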
# FLuc counter – qHTS profiling assay for firefly luciferase inhibitor/activator using purifed enzyme and Km concentrations of substrates (counterscreen for miR-21 project) | purified FLuc, Km substrates, luminescence inhibition | Potency, µM (doses to about 57.5 µM), most hits filed as inhibitors | actives 6.9% (n = 360,000); also: nearly all actives have a fitted effect of over 55% in size
# Target sequence (P08659 whole entry, looked up): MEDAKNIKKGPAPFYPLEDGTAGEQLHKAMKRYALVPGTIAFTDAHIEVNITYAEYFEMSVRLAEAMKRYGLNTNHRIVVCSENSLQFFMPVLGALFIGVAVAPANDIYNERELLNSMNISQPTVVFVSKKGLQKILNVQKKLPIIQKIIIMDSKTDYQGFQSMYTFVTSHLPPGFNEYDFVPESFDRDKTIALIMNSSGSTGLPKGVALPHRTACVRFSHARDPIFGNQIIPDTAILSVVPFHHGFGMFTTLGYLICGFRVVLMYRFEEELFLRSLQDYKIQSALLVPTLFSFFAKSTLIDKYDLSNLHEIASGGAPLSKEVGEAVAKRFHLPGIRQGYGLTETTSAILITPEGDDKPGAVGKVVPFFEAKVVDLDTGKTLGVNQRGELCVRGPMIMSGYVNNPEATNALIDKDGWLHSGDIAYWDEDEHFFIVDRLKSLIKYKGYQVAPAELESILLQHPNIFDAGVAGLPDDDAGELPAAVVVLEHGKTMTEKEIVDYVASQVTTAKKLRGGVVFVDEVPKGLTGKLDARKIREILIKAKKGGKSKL
#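 Biochemical qHTS of compounds, final roughly 60 µM downward over six points, against 10 nM purified firefly luciferase using Km concentrations of substrates (10 uM D-luciferin, 10 uM ATP) in Tris acetate pH 7.5 buffer; luminescence output.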
# ELG1 repair inh – qHTS screen for small molecules that inhibit ELG1-dependent DNA repair in human embryonic kidney (HEK293T) cells expressing luciferase-tagged ELG1; Potency, µM (highest dose often 46.1 µM), actives largely listed as inhibitors; AID 504467, 2011; actives 2.3% (n = 330,000); HEK293T ELG1-luciferase reporter, luminescence, 16 h; DNA damage induced by 5-fluorouridine; also: nearly all actives have a fitted effect of over 55% in size
#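 Reporter activity after DNA damage by 5-fluorouridine is monitored. Compound-treated cells incubate 16 hr at 37 °C, then ONE-Glo is added for 30 min before luminescence reading.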
# ELG1 genotox – qHTS screen for small molecules that induce genotoxicity in human embryonic kidney (HEK293T) cells expressing luciferase-tagged ELG1; HEK293T ELG1-luciferase reporter, luminescence, 16 h; Potency, µM (series often up to 46 µM), actives largely listed as activators; actives 1.3% (n = 330,000); AID 504466, 2011; also: nearly all actives have a fitted effect of over 60% in size
#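 ELG1-luciferase HEK293T cells, 2,000/well; compound pinned in; 16 hr, 37 °C, 5% CO2; ONE-Glo, 30 min RT; luminescence on CCD imager.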
# Rab9 promoter act – qHTS Assay for Rab9 Promoter Activators. Huh7 Rab9 promoter-luciferase reporter, luminescence, 24 h. Potency, µM (doses to about 9.22 µM), hits mostly activators. actives 2.8% (n = 320,000). AID 485297, 2010; also: nearly all actives have a fitted effect of over 60% in size
#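 Stable Rab9-luc Huh7, 1500 cells/well, 2 h settle; cmpd in DMSO, 24 h, 37 °C/5% CO2; luciferase reagent 10 min RT; luminescence.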
# Hits are given with their value; n = inactive; u = inconclusive; x = no result shown; [ ] = another dose, or the depositor's remark. Most compounds without a hit are left out; they make up all but 9.2% or so of the library. Calls follow the shape of the dose curve; as a rule, active = well fitted curve in the direction sought with a large enough effect; inconclusive = small, poorly fitted or top-dose-only effect, or another doubt; inactive = no such curve, though single readings can be large; an effect the other way counts as inactive or inconclusive.
SMILES,NPC1 promoter act,SMN2 splice up,FLuc counter,ELG1 repair inh,ELG1 genotox,Rab9 promoter act
Cn1c(=O)c2c(ncn2CCOc2ccc(F)cc2)n(C)c1=O,n,x,n,u,n,n
O=C(NC(=S)Nc1cc([N+](=O)[O-])ccc1O)c1ccc2c(c1)OCO2,0.32µM,x,1.5µM,u,1µM,0.32µM
O=C(Nc1ccncc1)c1ccc2c(c1)S(=O)(=O)c1ccccc1C2=O,n,n,n,9.2µM,n,n
Cc1cccc(C)c1NC(=O)CN(C)C(=O)c1cccc(S(=O)(=O)N2CCN(c3ccc(F)cc3)CC2)c1,n,x,n,n,n,n
COc1ccc(OCC(=O)N/N=C/c2ccc(N(C)C)cc2)cc1,n,n,13µM,n,n,n
CC1=NN(C(N)=S)C(=O)C1N=Nc1ccccc1O (stereo unspecified),n,x,n,n,n,n
CN(CC(=O)Nc1ccc(F)cc1)C(=O)CNC(=O)C1CCCCC1,n,x,n,n,n,n
COc1ccc(C(=O)Nc2ccc(C(=O)N3CCCCC3)cc2)cc1OC,n,x,23.9µM,u,n,n
Cc1noc(C)c1COC(=O)c1cc(C)n(-c2ccccc2)c1C,n,n,15µM,u,u,u
Cc1ccc(/C=C/C(=O)OCC(=O)Nc2cccc(S(=O)(=O)N(C)C)c2)o1,n,n,21µM,n,n,n
O=C(COC(=O)c1ccccc1NC(=O)C1CC1)c1ccc2c(c1)OCCO2,n,n,1.7µM,n,n,u
COc1ccc(/C=C/C(=O)c2ccc([N+](=O)[O-])o2)cc1OC,n,x,n,12µM,u,n
O=C(Cn1cnc2c(nnn2-c2cccc(Cl)c2)c1=O)NCc1ccccc1,n,x,n,n,n,n
Cn1nnnc1SCCCNCc1ccccc1OCc1ccc(Cl)cc1,x,x,n,x,x,x
O=C(COC(=O)CCc1ccc(S(=O)(=O)N2CCOCC2)cc1)NCc1ccc(Cl)cc1,n,n,n,n,n,n
COc1ccc(NC(=O)/C=C/c2ccc(OC)c(OC)c2)cn1,n,x,u,n,n,n
COC(=O)c1c(C)[nH]c(C=Nc2ccc(OC)cc2)c1C,n,x,7.57µM,n,n,n
CN(/N=C/c1cc(Br)cc(Br)c1O)c1cccc(C(F)(F)F)n1,n,x,n,7.3µM,n,n
CC(C)(C)C1=CC(=O)C(=O)C(C(C)(C)C)=C1,n,n,7.6µM,u,n,n
O=C(Nc1ccncc1)c1ccc(-c2ccccc2)cc1,n,n,u,1.8µM,n,n
Cc1c(C(=O)Nc2ccccc2[N+](=O)[O-])csc1-c1ccccc1,3.16µM,x,1.2µM,u,4.61µM,2.82µM
CCOc1ccc(NC(=O)C(=O)NCCc2sc(-c3ccc(C)cc3)nc2C)cc1,x,x,n,x,x,x
Cc1ccccc1CNC(=O)c1ccc(NC(=O)c2nsc3ccccc23)cc1,x,x,6.7µM,x,x,x
Cc1noc(C)c1S(=O)(=O)N(CC(=O)NCCc1ccccc1)c1ccc(C(C)C)cc1,n,n,n,n,n,n
O=C(NCCC1=CCCCC1)c1ccc2c(=O)n3c(nc2c1)CCCCC3,n,n,n,n,n,n
SMILES,NPC1 promoter act,SMN2 splice up,FLuc counter,ELG1 repair inh,ELG1 genotox,Rab9 promoter act
O=C(Cc1ccc([N+](=O)[O-])cc1)NNC(=O)c1ccc2c(c1)OCO2,n,x,n,n,n,n
CCOC(=O)c1cccc(NC(=O)CSc2cc(=O)n(C)c3ccccc23)c1,x,n,n,x,x,x
COc1ccc(/C=C/c2nnc(NC(=O)c3ccco3)s2)cc1,n,x,2.7µM,n,n,n
O=C(Nc1nnc(SCc2ccc(F)cc2)s1)c1ccco1,n,u,n,n,n,n
CC(C)Cn1c(N)c(-c2nc(C(C)C)c(C(=O)c3ccccc3F)s2)c(=O)n(C)c1=O,n,n,n,n,n,n
O=C(Nc1ccc(Cl)cc1)c1ccc(CN2CCc3ccccc3C2)cc1,n,x,n,u,n,n
COc1ccc(-c2cn3ccccc3n2)cc1[N+](=O)[O-],3.98µM,11.2µM,1.69µM,u,u,1.41µM
Cc1oc2cc3oc(=O)c(CC(=O)O)c(C)c3cc2c1-c1ccccc1,n,x,n,n,n,n
COc1cc(C(=O)Nc2ccc(C(F)(F)F)cc2)ccc1OCC(=O)N1CCOCC1,n,x,6.75µM,u,n,n
Nc1nc(C23CC4CCC(CC(C4)C2)C3)cs1,n,n,n,n,n,n
COc1c(Cl)cccc1-c1cn2ccccc2n1,0.794µM,x,0.536µM,u,4.11µM,1.26µM
CN(Cc1ccon1)Cc1cn(C)nc1-c1cccc(Cl)c1,u,x,5.36µM,u,u,u
CCOc1ccc(C(=O)Nc2ccc(C(=O)OCc3cc(=O)n4nc(CC)sc4n3)cc2)cc1,x,x,n,x,x,x
O=C1C(C=NCc2ccccn2)=C(O)c2ccccc21,2.2µM,5.6µM,12µM,u,u,4µM
CN(C)c1ccc(C(=O)Nc2cccc(S(=O)(=O)NC3=NCCCCC3)c2)cc1,n,x,x,u,n,n
CCOC(=O)CN(Cc1ccccc1)C(C(=O)NC1CCCCC1)c1ccc(OC)cc1 (stereo unspecified),x,n,n,x,x,x
CCc1ccccc1NC(=O)c1ccc2c(SCC(=O)O)c3c(nc2c1)CCC3,x,n,u,x,x,x
COc1cc(C2C=C(C34CC5CC(CC(C5)C3)C4)NC(=S)N2)cc(OC)c1OC (stereo unspecified),n,n,n,23µM,n,n
O=c1/c(=C\c2ccc3c(c2)OCO3)sc2n1CCCN=2,0.89µM,u,4.3µM,u,3.3µM,3.5µM

# Source: PubChem
